# Data reported in PubChem BioAssay AID1159580 (chemical genetic matrix, 2015).
# “And” between values parts separate entries of the source, which are not always exact repeats. Identical values can stand only once. The whole screen tested about 5,500 compounds, of which about 2,000 (36%) were called active. Not shown: some 18% with an inconclusive outcome. The list shows a part of the results. A number with no mark means an inactive call. No stated cut-off is given here; in the data, active means normalized growth mostly below about 0.91 (no sharp cut-off); inconclusive means no clear call, values can overlap the other calls; inactive means mostly above about 0.92.
# Assay: chemical genetic growth profiling, strain panel (AID 1159580);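 further: tested at 20 µM; growth read once vehicle control cultures reached saturation at 30 °C; 1 = growth at the plate median or of vehicle wells; lower values mean less growth of the strain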
# Conditions: S. cerevisiae deletion strains, growth OD
compound,measurement,setting,value
CC[C@H](C)C(=O)O[C@H]1C[C@@H](C)C=C2C=C[C@H](C)[C@H](CC[C@@H]3C[C@@H](O)CC(=O)O3)[C@H]21,normalized growth,"locus YAL013W, strain DEP1, active compounds read low",0.982
same,normalized growth,"locus YAL021C, strain ccr4, active compounds read low",0.82 (active)
same,normalized growth,"locus YAL026C, strain drs2, active compounds read low",0.994
same,normalized growth,"locus YAL030W, strain snc1, active compounds read low",1.01
same,normalized growth,"locus YBL061C, strain skt5, active compounds read low",1
same,normalized growth,"locus YBR009C, strain hhf1, active compounds read low",1.02
same,normalized growth,"locus YBR021W, strain FUR4, active compounds read low",1.04
same,normalized growth,"locus YBR023C, strain chs3, active compounds read low",1.01
same,normalized growth,"locus YBR171W, strain sec66, active compounds read low",1
same,normalized growth,"locus YBR229C, strain ROT2, active compounds read low",0.944
same,normalized growth,"locus YBR231C, strain swc5, active compounds read low",0.915
same,normalized growth,"locus YBR279W, strain paf1, active compounds read low",1.01
same,normalized growth,"locus YCL011C, strain gbp2, active compounds read low",1.01
same,normalized growth,"locus YCL016C, strain dcc1, active compounds read low",0.999
same,normalized growth,"locus YCL029C, strain bik1, active compounds read low",0.991
same,normalized growth,"locus YCL061C, strain MRC1, active compounds read low",0.997
same,normalized growth,"locus YCL069W, strain vba3, active compounds read low",1.01
same,normalized growth,"locus YCR088W, strain abp1, active compounds read low",0.998
same,normalized growth,"locus YDL005C, strain med2, active compounds read low",0.982
same,normalized growth,"locus YDL035C, strain GPR1, active compounds read low",0.961
same,normalized growth,"locus YDL040C, strain nat1, active compounds read low",1.01
same,normalized growth,"locus YDL074C, strain BRE1, active compounds read low",1
same,normalized growth,"locus YDL101C, strain DUN1, active compounds read low",0.977
same,normalized growth,"locus YDL134C, strain PPH21, active compounds read low",0.971
same,normalized growth,"locus YDL185W, strain tfp1, active compounds read low",0.977
same,normalized growth,"locus YDL192W, strain arf1, active compounds read low",0.983
same,normalized growth,"locus YDR001C, strain nth1, active compounds read low",1
same,normalized growth,"locus YDR069C, strain doa4, active compounds read low",1.01
same,normalized growth,"locus YDR101C, strain arx1, active compounds read low",1.02
same,normalized growth,"locus YDR137W, strain rgp1, active compounds read low",1.28 [resistant] (active)
same,normalized growth,"locus YDR150W, strain NUM1, active compounds read low",0.967
same,normalized growth,"locus YDR159W, strain sac3, active compounds read low",1.02
same,normalized growth,"locus YDR162C, strain NBP2, active compounds read low",0.951
same,normalized growth,"locus YDR195W, strain ref2",1.06
same,normalized growth,"locus YDR297W, strain sur2, active compounds read low",0.997
same,normalized growth,"locus YDR318W, strain mcm21, active compounds read low",0.996
same,normalized growth,"locus YDR334W, strain swr1, active compounds read low",0.954
same,normalized growth,"locus YDR335W, strain msn5, active compounds read low",1
same,normalized growth,"locus YDR388W, active compounds read low",0.996
same,normalized growth,"locus YDR392W, strain spt3, active compounds read low",0.983
same,normalized growth,"locus YDR502C, strain sam2, active compounds read low",0.969
same,normalized growth,"locus YEL003W, strain gim4, active compounds read low",1
same,normalized growth,"locus YEL037C, strain rad23, active compounds read low",1
same,normalized growth,"locus YEL061C, strain CIN8 (second series), active compounds read low",1
same,normalized growth,"locus YEL061C, strain CIN8, active compounds read low",0.979
same,normalized growth,"locus YER015W, strain faa2, active compounds read low",1.01
same,normalized growth,"locus YER016W, strain bim1, active compounds read low",1
same,normalized growth,"locus YER110C, active compounds read low",0.974
same,normalized growth,"locus YER111C, strain swi4, active compounds read low",1.01
same,normalized growth,"locus YER155C, strain BEM2 (second series), active compounds read low",1.01
same,normalized growth,"locus YER155C, strain BEM2, active compounds read low",0.986
same,normalized growth,"locus YER167W, strain BCK2, active compounds read low",0.942
same,normalized growth,"locus YFR010W, strain ubp6, active compounds read low",1.02
same,normalized growth,"locus YGL078C, strain dbp3, active compounds read low",0.984
same,normalized growth,"locus YGL086W, strain mad1, active compounds read low",0.968
same,normalized growth,"locus YGL167C, strain pmr1, active compounds read low",0.998
same,normalized growth,"locus YGL173C, strain kem1, active compounds read low",1.01
same,normalized growth,"locus YGL227W, strain vid30, active compounds read low",0.996
same,normalized growth,"locus YGL240W, strain doc1, active compounds read low",1.04
same,normalized growth,"locus YGL248W, strain PDE1, active compounds read low",0.974
same,normalized growth,"locus YGL253W, strain hxk2, active compounds read low",0.996
same,normalized growth,"locus YGR078C, strain PAC10, active compounds read low",0.996
same,normalized growth,"locus YGR135W, strain pre9, active compounds read low",0.942
same,normalized growth,"locus YGR229C, strain SMI1, active compounds read low",0.95
same,normalized growth,"locus YGR252W, strain gcn5, active compounds read low",0.878
same,normalized growth,"locus YHR013C, strain ard1, active compounds read low",1.04
same,normalized growth,"locus YHR027C, strain rpn1, active compounds read low",1.01
same,normalized growth,"locus YHR030C, strain SLT2, active compounds read low",0.985 and 0.963
same,normalized growth,"locus YHR079C, strain IRE1 (second series), active compounds read low",0.995
same,normalized growth,"locus YHR079C, strain IRE1, active compounds read low",0.992
same,normalized growth,"locus YHR094C, strain hxt1, active compounds read low",0.989
same,normalized growth,"locus YHR129C, strain ARP1, active compounds read low",0.996
same,normalized growth,"locus YHR142W, strain chs7, active compounds read low",1
same,normalized growth,"locus YHR200W, strain rpn10, active compounds read low",0.994
same,normalized growth,"locus YIL066C, strain RNR3, active compounds read low",0.965
same,normalized growth,"locus YIL073C, strain SPO22, active compounds read low",0.823
same,normalized growth,"locus YIL125W, strain kgd1, active compounds read low",0.974
same,normalized growth,"locus YIR030C, strain dcg1, active compounds read low",0.976
same,normalized growth,"locus YJL092W, strain hpr5, active compounds read low",1
same,normalized growth,"locus YJL095W, strain BCK1 (second series), active compounds read low",1.01
same,normalized growth,"locus YJL095W, strain BCK1, active compounds read low",0.988 and 0.96
same,normalized growth,"locus YJL115W, strain asf1, active compounds read low",1.01
same,normalized growth,"locus YJL129C, strain trk1, active compounds read low",0.997
same,normalized growth,"locus YJL134W, strain LCB3, active compounds read low",0.979
same,normalized growth,"locus YJL154C, strain vps35, active compounds read low",1.01
same,normalized growth,"locus YJL164C, strain tpk1, active compounds read low",1
same,normalized growth,"locus YJL166W, strain qcr8, active compounds read low",1.01
same,normalized growth,"locus YJL168C, strain set2, active compounds read low",0.996
same,normalized growth,"locus YJL187C, strain SWE1 (second series), active compounds read low",0.989
same,normalized growth,"locus YJL187C, strain SWE1, active compounds read low",1
same,normalized growth,"locus YJR043C, strain POL32, active compounds read low",1.04
same,normalized growth,"locus YJR066W, strain TOR1, active compounds read low",0.915
